Assay results: PubChem BioAssay (NCATS)
Results filed as inconclusive are left out. Active and inactive are the calls of the source. Calls come from the whole dose curve; as a rule, active = well fitted cell-killing curve with a large enough effect; inconclusive = small, poorly fitted or top-dose-only effect; inactive = flat fitted curve, though single readings scatter.

Assay: Cell Viability - SH-SY5Y (AID 544);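 note: 0% = DMSO alone and -100% = 100 µM tamoxifen; nearly all actives have a fitted effect of over 55% in size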
Details: SH-SY5Y neuroblastoma cell viability; viability change, negative = cytotoxic: at 92.2 µM (top of the series)
Text: NIH Chemical Genomics Center [NCGC]
NIH Molecular Libraries Screening Centers Network [MLSCN]
National Institutes of Environmental Health Sciences [NIEHS]
National Toxicology Program [NTP]
We have developed a 1536-well cell-based assay for quantitative high throughput screening (qHTS) against a number of cell lines to determine in vitro cytotoxicity of small molecules. This particular assay uses the SH-SY5Y cell line which is derived from human neuroblastoma.
NCGC Assay Protocol Summary:
The CellTiter-Glo luminescent cell viability assay (Promega) is a homogeneous method to measure the number of viable cells in culture. The end point readout of this assay is based on quantitation of intracellular ATP, an indicator of metabolic activity, using the luciferase reaction. Luciferase catalyzes the oxidation of beetle Luciferin to oxyluciferin and light in the presence of ATP. The luminescent signal is proportional to amount of ATP present.
Using the CellTiter-Glo luminescent cell viability assay, the amount of cellular ATP was measured in the SH-SY5Y cell line with complete culture medium following compound treatment for 40 hours. The assay was performed in opaque white Kalypsys 1536-well plates. In the screen, tamoxifen and doxorubicin were used as positive controls. Library compounds were measured for their ability to cause acute toxicity in the cell line, as reflected by a decrease in intracellular ATP levels, in a concentration-dependent manner. […] AC50 values were determined from concentration-response data modeled with the standard Hill equation.
qHTS protocol for CellTiter Glo SH-SY5Y cellular assay
[Step] [Parameter] [Value] [Description]
1. Reagent; 5 uL; 1500 SH-SY5Y cells/well
2. Time; 5 hr; 37 °C incubation
4. Controls; 23 nL; Tamoxifen 0.34 uM to 100 uM & Doxorubicin 0.02 nM to 100 uM
5. Time; 40 hr; 37 °C incubation
6. Reagent; 5 uL; CellTiter Glo reagent
7. Time; 20 min; Room Temperature
8. Detection; Luminescence; Viewlux plate reader
Keywords: cell viability, cytotoxicity, SH-SY5Y cell line, luminescence, NTPHTS, NTPHTS_NCGC, NIEHS, EPA, DSSTox, MLSMR, MLSCN, NIH Roadmap, qHTS, NCGC
For `NS(=O)(=O)O`, the “viability change, negative = cytotoxic” value was 12.3% (inactive).
In the case of `C1COC1`, the “viability change, negative = cytotoxic” value is reported as -11.3% (inactive).
In the case of `CC(=O)CC(C)C`, the “viability change, negative = cytotoxic” value is reported as -18.4% (inactive).
For `Nc1ccccc1S(=O)(=O)O`, the “viability change, negative = cytotoxic” value was -4.33% (inactive).
For `CCCOCC(C)OCC(C)O` (stereo not given), the “viability change, negative = cytotoxic” value was -13% (inactive).
With `CNc1ccc([N+](=O)[O-])cc1` the “viability change, negative = cytotoxic” value was -18.3% (inactive).
For `C[C@@H]1CC2(OC[C@]3(C)O[C@H]23)O[C@H]2C[C@@]3(C)[C@@H]4CC[C@H]5C(C)(C)C(O[C@@H]6OC[C@@H](O)[C@H](O)[C@H]6O)CC[C@@]56C[C@@]46CC[C@]3(C)[C@@H]12` (stereo not given in full), the “viability change, negative = cytotoxic” value was -16.3% (inactive).
With `ICCc1ccccc1` the viability change, negative = cytotoxic was -96.6% (active).
With `CC#N` the “viability change, negative = cytotoxic” value was 4.26% (inactive).
In the case of `Nc1cccc(S(=O)(=O)O)c1`, the “viability change, negative = cytotoxic” value is reported as -14.7% (inactive).
In the case of `CCC(=O)/C=C/C1C(C)=CCCC1(C)C` (stereo not given), the “viability change, negative = cytotoxic” value is reported as -7.09% (inactive).
In the case of `O=C(O)c1ccc(Cl)cc1Cl`, the “viability change, negative = cytotoxic” value is reported as -2.26% (inactive).
With `O=C1NC(=O)c2cc([N+](=O)[O-])ccc21` the “viability change, negative = cytotoxic” value was -7.96% (inactive).
In the case of `CC(=C/C=C/C(C)=C/C=C/C=C(C)/C=C/C=C(C)/C=C/C(=O)O)/C=C/C(=O)O`, the “viability change, negative = cytotoxic” value is reported as -1.26% (inactive).
For `O=C(O)CCSSCCC(=O)O`, the “viability change, negative = cytotoxic” value was -14.5% (inactive).
In the case of `CC(=O)Nc1ccccc1C`, the “viability change, negative = cytotoxic” value is reported as -2.23% (inactive).
With `NC(=O)/N=N/C(N)=O` the “viability change, negative = cytotoxic” value was -24.4% (inactive).
With `Cc1ccc2c(c1[N+](=O)[O-])C(=O)c1ccccc1C2=O` the “viability change, negative = cytotoxic” value was -18.2% (inactive).
With `C=Cc1ccccn1` the “viability change, negative = cytotoxic” value was -1.61% (inactive).
In the case of `COC(=O)c1ccccc1`, the “viability change, negative = cytotoxic” value is reported as -3.31% (inactive).
In the case of `CC(C)c1ccccc1`, the “viability change, negative = cytotoxic” value is reported as -15.6% (inactive).
For `O=C1C=CCCC1`, the “viability change, negative = cytotoxic” value was 3.7% (inactive).
For `COc1cccc(N)c1`, the “viability change, negative = cytotoxic” value was -1.95% (inactive).
For `CCNS(=O)(=O)c1ccc(C)cc1`, the “viability change, negative = cytotoxic” value was -4.41% (inactive).
With `O=[N+]([O-])c1ccccc1CCO` the “viability change, negative = cytotoxic” value was -20.5% (inactive).
For `COC(=O)CCC(=O)OC`, the “viability change, negative = cytotoxic” value was 4.04% (inactive).
In the case of `O=c1[nH][nH]c(=O)c2cc([N+](=O)[O-])ccc12`, the “viability change, negative = cytotoxic” value is reported as 0.069% (inactive).
For `CC(=O)OCCC(C)C`, the “viability change, negative = cytotoxic” value was 2.03% (inactive).
With `O=[N+]([O-])c1cc(C(F)(F)F)ccc1Cl` the “viability change, negative = cytotoxic” value was 11.6% (inactive).
For `NC(=O)CCCCC(N)=O`, the “viability change, negative = cytotoxic” value was -5.38% (inactive).
For `Cc1ccco1`, the “viability change, negative = cytotoxic” value was -0.661% (inactive).
For `CCC(C)=O`, the “viability change, negative = cytotoxic” value was -7.06% (inactive).
With `CNc1ccccc1` the “viability change, negative = cytotoxic” value was -9.68% (inactive).
In the case of `O=C(O)c1ccc(CO)o1`, the “viability change, negative = cytotoxic” value is reported as -9.37% (inactive).
For `CCC1CO1` (stereo not given), the “viability change, negative = cytotoxic” value was -11.2% (inactive).
For `Cc1c(N)cccc1[N+](=O)[O-]`, the “viability change, negative = cytotoxic” value was -7.36% (inactive).
With `COc1ccc(OC)cc1` the “viability change, negative = cytotoxic” value was -4.35% (inactive).
With `Cc1c(C(=O)O)cccc1[N+](=O)[O-]` the “viability change, negative = cytotoxic” value was -0.721% (inactive).
In the case of `Cc1cc(C)c(N)cc1C`, the “viability change, negative = cytotoxic” value is reported as 1.35% (inactive).
For `CC(C)Cc1nccs1`, the “viability change, negative = cytotoxic” value was -3.73% (inactive).
